For assay [1], the system named is PRMT1 (protein arginine N-methyltransferase 1). The experiment in a line: PRMT1 binders on small-molecule microarrays, primary screen, biochemical, small-molecule microarray, 635 nm fluorescence (AID 1088).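 Also: binding of Prmt1 protein to compounds spotted on small-molecule microarray slides.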 As to conditions: small-molecule microarray binding, higher = more signal.
Assay [2] is described as follows: yeast growth modulation, basal conditions, primary screen, YJM789 clinical isolate, OD600, 24 h (AID 1089).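 Also: growth of clinical yeast isolate S. cerevisiae YJM 789 seeded 1000 cells per well; test concentration not given here.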 The following applies: S. cerevisiae YJM789 growth, higher = more signal, called active from +8 up or from −8 down.
A short description of assay [3]: fission yeast growth modulation, primary screen, strain 972, OD600, 24 h, no modulator (AID 1090).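 Also: basal condition with compound alone and no growth modifier present; test concentration not given here.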 As to conditions: S. pombe 972 growth, higher = more signal, called active from +8 up or from −8 down.
A short description of assay [4]: S. cerevisiae growth modulation with rapamycin, primary screen, strain BY4716, OD600, 96 h (AID 1091). Also: test concentration not given here. As to conditions: higher = more signal, called active from +8 up or from −8 down.
For assay [5], the target named is Torsin-1A-interacting protein 2 (Homo sapiens) (UniProt Q8NFQ8). The experiment in a line: LULL1 binders on small-molecule microarray, primary screen, cell lysate, human LULL1 lysate, 635/667 nm fluorescence (AID 1092).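 Also: probe is lysate of COS7 cells overexpressing human LULL1; score merges per-feature 667 nm fluorescence with signal-to-noise.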 The following applies: hLULL1 lysate binding, 635 nm fluorescence, higher = more signal.
Chain of Torsin-1A-interacting protein 2 (Homo sapiens) (Q8NFQ8 whole entry, looked up): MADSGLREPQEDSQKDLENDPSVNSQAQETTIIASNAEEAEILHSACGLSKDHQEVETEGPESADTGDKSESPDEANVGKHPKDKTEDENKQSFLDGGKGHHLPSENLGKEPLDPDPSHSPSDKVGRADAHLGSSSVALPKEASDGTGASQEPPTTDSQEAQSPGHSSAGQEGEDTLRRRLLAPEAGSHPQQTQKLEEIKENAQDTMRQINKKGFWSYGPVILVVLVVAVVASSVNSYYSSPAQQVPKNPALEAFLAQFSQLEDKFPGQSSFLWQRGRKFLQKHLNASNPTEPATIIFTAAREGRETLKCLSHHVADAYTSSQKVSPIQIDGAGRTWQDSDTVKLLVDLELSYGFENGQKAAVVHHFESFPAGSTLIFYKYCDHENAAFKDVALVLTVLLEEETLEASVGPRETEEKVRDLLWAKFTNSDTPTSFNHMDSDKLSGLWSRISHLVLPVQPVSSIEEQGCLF
A short description of assay [6]: E. coli growth modulation, two-sided OD650, primary screen, E. coli filamentation project, strain DRC41, 24 h (AID 1093).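 Also: MC1000 strain lacking acrAB efflux and sulA so SOS filamentation is blocked; test concentration not given here.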 As to conditions: OD650, 24 h, higher = more signal, called active from +8 up or from −8 down.
Assay [7] can be described thus: small-molecule microarray binders of probe aLefty2, primary screen, biochemical, biotinylated probe, 635/667 nm fluorescence (AID 1094).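 Also: score merges spot fluorescence near 667 nm with spot signal-to-noise ratio.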 The following applies: higher = more signal.
In assay [8] the test system is Noggin (protein binding on small-molecule microarray). In words: Noggin binders on small-molecule microarray, primary screen, biochemical, 635/667 nm fluorescence (AID 1095).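 Also: score merges 667 nm feature fluorescence with signal to noise over triplicate slides.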 The following applies: 635 nm fluorescence, higher = more signal.
Assay [9] deals with Neurogenic locus notch homolog protein 3 (Homo sapiens) (UniProt Q9UM47). In words: NOTCH3 binders on small-molecule microarray, primary screen, biochemical, 635/667 nm fluorescence (AID 1096). The following applies: NOTCH3 binding, 635 nm fluorescence, higher = more signal.
Chain of Neurogenic locus notch homolog protein 3 (Homo sapiens) (Q9UM47 whole entry, looked up): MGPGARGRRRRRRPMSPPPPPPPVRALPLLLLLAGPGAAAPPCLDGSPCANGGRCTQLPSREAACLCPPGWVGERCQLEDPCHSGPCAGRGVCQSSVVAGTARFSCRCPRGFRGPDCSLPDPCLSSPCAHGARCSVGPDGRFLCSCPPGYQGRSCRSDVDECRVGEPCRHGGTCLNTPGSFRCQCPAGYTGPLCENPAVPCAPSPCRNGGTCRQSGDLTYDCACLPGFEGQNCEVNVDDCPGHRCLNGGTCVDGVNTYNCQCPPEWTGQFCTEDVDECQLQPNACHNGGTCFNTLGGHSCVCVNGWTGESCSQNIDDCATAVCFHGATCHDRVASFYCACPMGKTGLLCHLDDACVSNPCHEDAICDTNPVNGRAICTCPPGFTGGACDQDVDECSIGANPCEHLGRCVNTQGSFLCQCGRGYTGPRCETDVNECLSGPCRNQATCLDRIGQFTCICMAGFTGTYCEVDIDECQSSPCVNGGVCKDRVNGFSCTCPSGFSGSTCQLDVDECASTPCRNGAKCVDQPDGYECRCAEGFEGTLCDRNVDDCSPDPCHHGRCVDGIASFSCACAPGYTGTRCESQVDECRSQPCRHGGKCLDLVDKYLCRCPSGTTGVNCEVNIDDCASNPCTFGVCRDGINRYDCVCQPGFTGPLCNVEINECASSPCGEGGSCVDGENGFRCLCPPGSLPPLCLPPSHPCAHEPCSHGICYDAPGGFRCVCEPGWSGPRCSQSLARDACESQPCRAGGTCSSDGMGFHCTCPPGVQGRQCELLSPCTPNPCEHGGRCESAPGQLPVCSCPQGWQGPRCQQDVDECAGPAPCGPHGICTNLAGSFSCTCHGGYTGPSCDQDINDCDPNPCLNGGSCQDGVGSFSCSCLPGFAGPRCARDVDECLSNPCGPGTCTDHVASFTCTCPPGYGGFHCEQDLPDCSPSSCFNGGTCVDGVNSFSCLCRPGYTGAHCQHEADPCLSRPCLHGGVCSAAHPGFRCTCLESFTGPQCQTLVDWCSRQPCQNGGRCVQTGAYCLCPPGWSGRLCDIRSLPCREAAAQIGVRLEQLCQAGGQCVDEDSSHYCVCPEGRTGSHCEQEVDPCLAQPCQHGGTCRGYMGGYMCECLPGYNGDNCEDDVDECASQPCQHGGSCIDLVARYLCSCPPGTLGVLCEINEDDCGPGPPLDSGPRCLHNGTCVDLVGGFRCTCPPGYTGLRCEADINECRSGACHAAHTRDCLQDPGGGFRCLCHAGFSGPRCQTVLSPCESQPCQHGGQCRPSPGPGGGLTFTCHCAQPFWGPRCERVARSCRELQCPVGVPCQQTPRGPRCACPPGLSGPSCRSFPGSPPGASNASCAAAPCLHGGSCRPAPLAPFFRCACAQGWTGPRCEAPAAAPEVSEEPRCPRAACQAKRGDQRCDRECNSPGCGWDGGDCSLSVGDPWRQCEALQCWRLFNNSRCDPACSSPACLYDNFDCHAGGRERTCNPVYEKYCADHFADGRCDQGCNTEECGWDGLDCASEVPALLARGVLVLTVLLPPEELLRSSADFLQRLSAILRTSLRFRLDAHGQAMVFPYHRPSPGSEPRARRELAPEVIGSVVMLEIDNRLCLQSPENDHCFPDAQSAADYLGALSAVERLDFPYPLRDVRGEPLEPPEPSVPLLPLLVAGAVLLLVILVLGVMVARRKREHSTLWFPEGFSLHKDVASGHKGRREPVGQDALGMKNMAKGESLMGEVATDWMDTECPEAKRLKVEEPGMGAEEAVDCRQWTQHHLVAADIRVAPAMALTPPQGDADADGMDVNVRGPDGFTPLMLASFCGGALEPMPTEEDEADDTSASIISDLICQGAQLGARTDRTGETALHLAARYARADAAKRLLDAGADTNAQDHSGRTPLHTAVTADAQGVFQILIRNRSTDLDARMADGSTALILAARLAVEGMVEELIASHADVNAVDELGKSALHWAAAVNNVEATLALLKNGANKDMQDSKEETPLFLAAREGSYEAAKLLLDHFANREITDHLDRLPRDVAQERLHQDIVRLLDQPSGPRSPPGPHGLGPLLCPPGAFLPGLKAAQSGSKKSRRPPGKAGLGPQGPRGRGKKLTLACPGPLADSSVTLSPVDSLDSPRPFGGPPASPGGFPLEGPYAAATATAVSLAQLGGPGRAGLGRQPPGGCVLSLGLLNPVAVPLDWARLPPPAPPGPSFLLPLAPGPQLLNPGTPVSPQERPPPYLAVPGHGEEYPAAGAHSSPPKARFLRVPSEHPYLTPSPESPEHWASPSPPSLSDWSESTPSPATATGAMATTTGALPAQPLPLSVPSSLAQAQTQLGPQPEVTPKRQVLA
A short description of assay [10]: small-molecule microarray binders of probe aEGFR, primary screen, biochemical, biotinylated probe, 635/667 nm fluorescence (AID 1097).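 Also: probe is a biotinylated anti-EGFR antibody binding compounds printed on slides; score combines fluorescence near 667 nm and signal to noise of each spot.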 The following applies: higher = more signal.

Composite z-score and z-score data for 14 compounds are collected here from PubChem BioAssay.

Each structure is given as a SMILES string. Activity calls are given as the source filed them.

In the case of `CC1CC/C=C\[C@H]2OC34C=CCN(Cc5ccccc5)C(=O)[C@H]3N(C(CO)C(C)C)C(=O)[C@@H]4C2C(=O)O1` (stereo not given in full), the composite z-score in [1] is -0.856; in assay [5], 0.251; in [7] it was -0.0042; in assay [8], -0.964; in [9] it was -1.1; in assay [10] it was 0.244. Besides, the z-score in [2] was 0.0869 (inactive); in [3], -0.978 (inactive); in [4], 0.101 (inactive); in assay [6] it was 0.154 (inactive).

As to `CC(C)NC(=O)[C@@]1(c2ccc([N+](=O)[O-])cc2)CC(=O)N(C2CCCCC2)[C@@H]1c1ccc(CO)cc1`, the composite z-score in assay [1] was 1.54; in [5] it was 2.85; in [7] it was -0.271; in [8], 1.77; in [9], 1.07; in assay [10], -0.296. Also, the z-score in assay [2] was 0.359 (inactive); in [3], 0.52 (inactive); in assay [4] it was -0.55 (inactive); in assay [6] it was 1.07 (inactive).

For the compound `Cc1ccc(S[C@]2(C(=O)O)CC(=O)N(C3CCCCC3)[C@@H]2c2ccc(CO)cc2I)cc1`, the composite z-score was 1.5 in [1]; 3.35 in assay [5]; 0.274 in assay [7]; -0.0104 in assay [8]; 0.754 in assay [9]; -0.0369 in [10]. The z-score was -0.693 (inactive) in [2], -0.472 (inactive) in assay [3], 0.253 (inactive) in assay [4] and 0.843 (inactive) in assay [6].

`Oc1ccc2cc[n+](Cc3cc4c(cc3Br)OCO4)cc2c1`: the composite z-score in [1] was 0.621; in [5], -0.252; in [7], 0.0894; in assay [8], -0.883; in [9] it was -1.11; in [10], -0.211. Besides, the z-score in [2] was 1.07 (inactive); in assay [3], -1.41 (inactive); in assay [4], 0.645 (inactive); in assay [6] it was -0.603 (inactive).

Take `COC(=O)C/C=C/C[C@]1(O)C(=O)N(C)c2ccccc21`: the composite z-score in [1] was 0.756; in [5] it was 0.423; in [7] it was -0.186; in assay [8] it was 0.739; in [9] it was 0.434; in assay [10] it was -0.0805. For the same compound, the z-score in assay [2] was -1.73 (inactive); in assay [3] it was -1.35 (inactive); in assay [4], -1.02 (inactive); in assay [6] it was 1.48 (inactive).

With `COc1ccc([Si](C)(C)[C@@H]2[C@@H](CCO)O[C@]3(C(=O)N(Cc4ccccc4)c4ccc(N5CCOC5=O)cc43)[C@H]2C)cc1`, the composite z-score in assay [1] is 1.51; in assay [5] it was 1.78; in [7], -0.0722; in assay [8], 0.446; in [9], 0.693; in assay [10] it was -0.14. Moreover, the z-score is 2.55 (inactive) in assay [2], -0.522 (inactive) in assay [3], 17.5 (active) in assay [4] and 1.44 (inactive) in assay [6].

Take `CCCC1(C(=O)OC)C=C2C(=C(C)C(=O)C2C)CN1` (stereo not given): the composite z-score in assay [1] is -1.06; in assay [5], 0.941; in [7] it was 0.0932; in assay [8], -0.0743; in assay [9], -0.0768; in assay [10], -0.0828. Besides, the z-score in [2] was -0.105 (inactive); in [3], 0.883 (inactive); in assay [4], 0.578 (inactive); in [6], -0.827 (inactive).

For `C=C(COC)/C(=C/C[C@H](OC(=O)c1ccncc1)c1ccccc1OCCO)c1cc(C(=O)OC)ccc1OC`, the composite z-score in assay [1] was 1.44; in assay [5], 2.65; in assay [7], -0.157; in [8] it was 1.23; in assay [9], 1.04; in [10] it was 0.146. For the same compound, the z-score was -0.819 (inactive) in assay [2], -0.925 (inactive) in [3], -0.498 (inactive) in assay [4] and 0.0572 (inactive) in assay [6].

Regarding `CC(C)=C1C(=O)C(c2ccccc2)=C2CN3C(=O)N(CCc4ccccc4)C(=O)[C@]3(Cc3ccc(C(F)(F)F)cc3)[C@H]21`, the composite z-score is -0.555 in assay [1]; 2.45 in [5]; 0.01 in assay [7]; -1.08 in assay [8]; 0.245 in assay [9]; -0.139 in assay [10]. In addition, the z-score is -0.117 (inactive) in assay [2], 1.38 (inactive) in assay [3], 0.812 (inactive) in assay [4] and -1.48 (inactive) in [6].

Take `COCCOC(=O)N1C(=O)[C@@]2(c3cc(C#CCCO)ccc31)[C@H](C(=O)Nc1nc3ccccc3s1)[C@H]1C(=O)O[C@H](c3ccccc3)[C@H](c3ccccc3)N1[C@@H]2c1ccc(O)cc1`: the composite z-score in [1] stood at 1.54; in assay [5], 2.79; in assay [7] it was 0.027; in assay [8], 0.797; in assay [9] it was 1.03; in assay [10], 0.152. In addition, the z-score was 1.32 (inactive) in assay [2], 0.663 (inactive) in assay [3], 2.23 (inactive) in assay [4] and 0.467 (inactive) in assay [6].

As for `COc1ccccc1CN1C(=O)c2ccccc2[C@](Cc2ccccc2I)(C(=O)O)[C@@H]1c1ccc(CO)cc1`, the composite z-score was 1.51 in assay [1]; 2.45 in assay [5]; -0.0031 in assay [7]; 0.653 in [8]; 1 in [9]; 0.554 in [10]. Also, the z-score in assay [2] is 0.443 (inactive); in assay [3], 0.812 (inactive); in assay [4], -0.0193 (inactive); in [6], 1.28 (inactive).

Take `O=C(Cc1ccccc1)[C@H]1C2C=CCCC(c3ccccc3)=C2CN1Cc1ccccc1` (stereo not given in full): the composite z-score in assay [1] was 0.044; in assay [5] it was -0.862; in assay [7] it was -0.207; in assay [8], -0.0884; in [9], -0.433; in [10], -0.0828. Further, the z-score in assay [2] is -0.213 (inactive); in [3] it was -1.29 (inactive); in assay [4], -0.481 (inactive); in [6] it was 2.42 (inactive).

Take `C=CCN1Cc2ccccc2[C@@H]2OC(c3ccc(OCCCO)cc3)=N[C@]2(CC=C)C1=O`: the composite z-score stood at 1.57 in assay [1]; 3.15 in [5]; 0.188 in assay [7]; 1.84 in assay [8]; 1.03 in assay [9]; 0.434 in assay [10]. Further, the z-score in assay [2] is -0.98 (inactive); in [3], -2.8 (inactive); in [4], -0.926 (inactive); in assay [6], 0.924 (inactive).

With `C=CC[C@@]1(C(=O)NCCCOC)N=C(c2ccc(OCCCO)cc2)O[C@@H]1c1ccccc1N=[N+]=[N-]`, the composite z-score in assay [1] is 1.14; in assay [5] it was 3.09; in [7] it was 0.085; in [8], 0.794; in [9], 0.681; in [10] it was -0.019. In addition, the z-score in [2] was 0.339 (inactive); in assay [3], 0.561 (inactive); in assay [4], -0.441 (inactive); in assay [6] it was 1.24 (inactive).
